# Publication PMC7862700, “An all-to-all approach to the identification of sequence-specific readers for epigenetic DNA modifications on cytosine”
# Assays:
# Assay in all cases: DAPPL (digital affinity profiling via proximity ligation, sequencing); 10 mM Tris-HCl pH 7.5, 50 mM NaCl, 1 mM DTT, 4% glycerol, room temperature, 30 min; GST-TFs on glutathione beads, 16-mer random dsDNA library, 0.1% formaldehyde crosslink after washing; high values mean tight binding
# [1] = target: T1, FLI1 (Homo sapiens, UniProt Q01543 1-452); conditions: protein: recombinant; tags: N-terminal GST; dsDNA, one strand shown
# T1 sequence: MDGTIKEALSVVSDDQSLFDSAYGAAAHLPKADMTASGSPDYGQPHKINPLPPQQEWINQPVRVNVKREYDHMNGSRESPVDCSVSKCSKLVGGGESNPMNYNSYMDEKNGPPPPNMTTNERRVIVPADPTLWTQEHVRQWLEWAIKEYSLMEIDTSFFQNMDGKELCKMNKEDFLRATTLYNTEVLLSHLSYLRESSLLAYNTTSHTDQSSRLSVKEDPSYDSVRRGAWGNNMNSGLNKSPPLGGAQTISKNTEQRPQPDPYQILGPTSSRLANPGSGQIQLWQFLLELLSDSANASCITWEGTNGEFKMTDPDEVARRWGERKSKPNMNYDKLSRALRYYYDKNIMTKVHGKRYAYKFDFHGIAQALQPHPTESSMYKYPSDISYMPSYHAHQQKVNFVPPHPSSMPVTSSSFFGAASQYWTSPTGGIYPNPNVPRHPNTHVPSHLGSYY
# Method in brief: (§1)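 Pools of DNA-barcoded human transcription factors, expressed in yeast as GST fusions on glutathione beads and combined with a tag-only sample, were incubated with 200 nmole of a 16-mer random double-stranded DNA library. Incubation took 30 min at room temperature in Tris/NaCl/DTT/glycerol buffer and was followed by washing, 0.1% formaldehyde crosslinking, proximity ligation (BsaI/T4 ligase, 1 h, 37 °C), PCR amplification and sequencing on an Illumina NextSeq500. Binding signal is the ratio of a hexamer's read frequency for a factor to its frequency for the tag-only sample.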
# [2] = target: T2, ELK1 (Homo sapiens, UniProt P19419 1-428); conditions: protein: recombinant; tags: N-terminal GST; dsDNA, one strand shown
# T2 sequence: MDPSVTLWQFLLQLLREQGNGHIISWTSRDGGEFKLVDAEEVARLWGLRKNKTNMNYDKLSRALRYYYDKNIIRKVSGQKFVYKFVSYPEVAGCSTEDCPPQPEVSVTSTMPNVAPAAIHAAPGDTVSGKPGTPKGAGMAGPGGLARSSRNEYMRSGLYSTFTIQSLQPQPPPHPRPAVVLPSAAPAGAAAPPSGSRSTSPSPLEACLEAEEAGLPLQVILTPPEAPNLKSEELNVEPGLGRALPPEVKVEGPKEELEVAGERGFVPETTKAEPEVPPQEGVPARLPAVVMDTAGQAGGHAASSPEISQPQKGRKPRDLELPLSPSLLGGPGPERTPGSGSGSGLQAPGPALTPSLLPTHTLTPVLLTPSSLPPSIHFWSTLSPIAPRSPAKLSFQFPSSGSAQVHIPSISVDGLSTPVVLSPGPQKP
# Method in brief: as §1
# [3] = target: T3, GABPA (Homo sapiens, UniProt Q06546 1-454); conditions: protein: recombinant; tags: N-terminal GST; dsDNA, one strand shown
# T3 sequence: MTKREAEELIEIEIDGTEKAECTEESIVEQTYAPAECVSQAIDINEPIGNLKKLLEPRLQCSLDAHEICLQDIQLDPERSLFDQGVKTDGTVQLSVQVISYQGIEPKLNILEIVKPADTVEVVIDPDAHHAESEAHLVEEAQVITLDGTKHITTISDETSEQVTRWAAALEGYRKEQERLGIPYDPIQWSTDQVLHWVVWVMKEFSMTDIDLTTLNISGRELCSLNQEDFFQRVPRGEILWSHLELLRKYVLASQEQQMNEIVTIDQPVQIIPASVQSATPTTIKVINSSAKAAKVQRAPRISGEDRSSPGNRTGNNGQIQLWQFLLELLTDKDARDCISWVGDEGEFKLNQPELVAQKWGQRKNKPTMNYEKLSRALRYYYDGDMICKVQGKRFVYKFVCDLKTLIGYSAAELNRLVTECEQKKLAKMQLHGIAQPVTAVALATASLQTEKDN
# Method in brief: as §1
# [4] = target: T4, ERG (Homo sapiens, UniProt P11308 1-479); conditions: protein: recombinant; tags: N-terminal GST; dsDNA, one strand shown
# T4 sequence: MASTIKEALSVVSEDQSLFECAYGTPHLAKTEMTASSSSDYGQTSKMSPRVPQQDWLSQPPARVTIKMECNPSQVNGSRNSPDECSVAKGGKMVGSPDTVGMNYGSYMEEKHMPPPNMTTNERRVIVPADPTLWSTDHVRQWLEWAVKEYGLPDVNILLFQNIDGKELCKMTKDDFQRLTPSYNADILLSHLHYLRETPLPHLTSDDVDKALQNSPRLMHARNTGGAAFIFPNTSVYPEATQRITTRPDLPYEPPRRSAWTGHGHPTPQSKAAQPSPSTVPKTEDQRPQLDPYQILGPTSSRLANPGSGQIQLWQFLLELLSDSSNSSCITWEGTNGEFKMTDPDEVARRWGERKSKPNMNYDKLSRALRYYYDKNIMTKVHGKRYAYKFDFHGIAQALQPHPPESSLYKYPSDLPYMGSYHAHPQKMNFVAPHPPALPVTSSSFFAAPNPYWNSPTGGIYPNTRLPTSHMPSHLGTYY
# Method in brief: as §1
# [5] = target: ELF1 (Homo sapiens, UniProt P32519 1-619); conditions: protein: recombinant; tags: N-terminal GST; dsDNA, one strand shown
# Sequence of ELF1 (P32519 whole entry): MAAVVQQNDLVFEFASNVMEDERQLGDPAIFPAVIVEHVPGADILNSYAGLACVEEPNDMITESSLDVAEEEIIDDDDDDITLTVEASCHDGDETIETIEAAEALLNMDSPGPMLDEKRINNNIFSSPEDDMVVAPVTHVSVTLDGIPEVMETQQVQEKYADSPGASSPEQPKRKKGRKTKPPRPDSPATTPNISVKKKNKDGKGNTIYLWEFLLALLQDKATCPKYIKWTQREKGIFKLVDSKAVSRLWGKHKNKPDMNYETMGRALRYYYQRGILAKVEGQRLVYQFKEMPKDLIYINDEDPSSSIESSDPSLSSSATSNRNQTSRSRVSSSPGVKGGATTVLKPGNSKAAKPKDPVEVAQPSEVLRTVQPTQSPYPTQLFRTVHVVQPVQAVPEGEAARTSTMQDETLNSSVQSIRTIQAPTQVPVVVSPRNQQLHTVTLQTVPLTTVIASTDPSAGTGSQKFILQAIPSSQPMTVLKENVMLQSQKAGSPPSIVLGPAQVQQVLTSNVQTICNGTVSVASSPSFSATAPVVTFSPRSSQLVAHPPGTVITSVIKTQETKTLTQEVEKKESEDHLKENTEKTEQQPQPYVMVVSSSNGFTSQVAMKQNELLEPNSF
# Method in brief: as §1
# [6] = target: T5, EHF (Homo sapiens, UniProt Q9NZC4 1-300); conditions: protein: recombinant; tags: N-terminal GST; dsDNA, one strand shown
# T5 sequence: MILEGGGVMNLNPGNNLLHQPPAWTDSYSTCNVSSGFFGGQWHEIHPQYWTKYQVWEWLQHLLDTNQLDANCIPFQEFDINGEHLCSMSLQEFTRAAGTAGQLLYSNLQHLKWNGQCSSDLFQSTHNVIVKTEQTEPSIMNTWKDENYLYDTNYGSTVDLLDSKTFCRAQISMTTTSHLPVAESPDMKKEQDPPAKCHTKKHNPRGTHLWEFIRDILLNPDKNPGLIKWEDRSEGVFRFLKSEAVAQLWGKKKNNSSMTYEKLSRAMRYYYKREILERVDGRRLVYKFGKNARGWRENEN
# Method in brief: as §1
# [7] = target: SPI1 (Homo sapiens, UniProt P17947 1-270); conditions: protein: recombinant; tags: N-terminal GST; dsDNA, one strand shown
# Method in brief: as §1
# [8] = target: SPIB (Homo sapiens, UniProt Q01892 1-262); conditions: protein: recombinant; tags: N-terminal GST; dsDNA, one strand shown
# Sequence of SPIB (Q01892 whole entry): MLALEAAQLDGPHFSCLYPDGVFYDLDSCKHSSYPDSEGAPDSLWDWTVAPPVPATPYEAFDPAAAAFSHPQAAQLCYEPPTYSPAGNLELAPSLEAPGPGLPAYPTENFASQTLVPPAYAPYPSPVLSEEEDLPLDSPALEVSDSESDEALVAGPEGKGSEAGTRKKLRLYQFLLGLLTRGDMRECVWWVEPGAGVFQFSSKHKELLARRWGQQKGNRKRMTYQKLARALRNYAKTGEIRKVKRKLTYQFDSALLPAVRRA
# Method in brief: as §1
# [9] = target: T6, ELK3 (Homo sapiens, UniProt P41970 1-407); conditions: protein: recombinant; tags: N-terminal GST; dsDNA, one strand shown
# T6 sequence: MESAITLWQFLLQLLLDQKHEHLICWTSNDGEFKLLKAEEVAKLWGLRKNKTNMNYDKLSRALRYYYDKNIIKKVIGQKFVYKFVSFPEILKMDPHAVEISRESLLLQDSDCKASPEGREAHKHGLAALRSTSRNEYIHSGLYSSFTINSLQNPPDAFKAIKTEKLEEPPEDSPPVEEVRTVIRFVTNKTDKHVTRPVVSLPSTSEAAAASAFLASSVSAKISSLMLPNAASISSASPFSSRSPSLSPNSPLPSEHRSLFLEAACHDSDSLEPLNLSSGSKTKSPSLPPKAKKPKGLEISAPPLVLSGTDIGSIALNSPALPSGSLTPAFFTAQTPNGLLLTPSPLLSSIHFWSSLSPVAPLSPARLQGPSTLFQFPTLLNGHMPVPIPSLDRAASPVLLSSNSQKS
# Method in brief: as §1
# [10] = target: T7, FEV (Homo sapiens, UniProt Q99581 1-238); conditions: protein: recombinant; tags: N-terminal GST; dsDNA, one strand shown
# T7 sequence: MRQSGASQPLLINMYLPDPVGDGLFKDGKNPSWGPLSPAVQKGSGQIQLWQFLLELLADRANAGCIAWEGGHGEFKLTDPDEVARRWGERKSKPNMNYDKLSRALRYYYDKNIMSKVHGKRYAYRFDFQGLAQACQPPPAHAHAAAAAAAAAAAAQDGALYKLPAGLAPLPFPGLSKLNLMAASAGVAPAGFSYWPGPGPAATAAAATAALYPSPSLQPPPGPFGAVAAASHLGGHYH
# Method in brief: as §1
# [11] = target: ETV5 (Homo sapiens, UniProt P41161 1-510); conditions: protein: recombinant; tags: N-terminal GST; dsDNA, one strand shown
# Sequence of ETV5 (P41161 whole entry): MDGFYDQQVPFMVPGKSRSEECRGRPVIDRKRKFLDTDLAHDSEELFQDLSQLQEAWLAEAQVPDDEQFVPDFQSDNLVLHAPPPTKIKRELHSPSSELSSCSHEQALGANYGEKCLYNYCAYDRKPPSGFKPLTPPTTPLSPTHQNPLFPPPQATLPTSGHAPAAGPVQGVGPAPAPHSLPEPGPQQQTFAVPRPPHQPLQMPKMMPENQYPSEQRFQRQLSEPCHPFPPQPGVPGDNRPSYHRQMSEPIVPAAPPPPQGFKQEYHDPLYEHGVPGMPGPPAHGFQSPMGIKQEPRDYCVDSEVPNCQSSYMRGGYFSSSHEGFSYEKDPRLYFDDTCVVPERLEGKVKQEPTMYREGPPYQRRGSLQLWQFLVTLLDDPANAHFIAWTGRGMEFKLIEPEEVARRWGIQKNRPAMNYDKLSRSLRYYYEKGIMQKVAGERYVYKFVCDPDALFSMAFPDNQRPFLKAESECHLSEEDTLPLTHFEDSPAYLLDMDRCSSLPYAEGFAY
# Method in brief: as §1
# [12] = target: HSF1 (Homo sapiens, UniProt Q00613 1-529); conditions: protein: recombinant; tags: N-terminal GST; chain copies: 3; dsDNA, one strand shown
# Sequence of HSF1 (Q00613 whole entry): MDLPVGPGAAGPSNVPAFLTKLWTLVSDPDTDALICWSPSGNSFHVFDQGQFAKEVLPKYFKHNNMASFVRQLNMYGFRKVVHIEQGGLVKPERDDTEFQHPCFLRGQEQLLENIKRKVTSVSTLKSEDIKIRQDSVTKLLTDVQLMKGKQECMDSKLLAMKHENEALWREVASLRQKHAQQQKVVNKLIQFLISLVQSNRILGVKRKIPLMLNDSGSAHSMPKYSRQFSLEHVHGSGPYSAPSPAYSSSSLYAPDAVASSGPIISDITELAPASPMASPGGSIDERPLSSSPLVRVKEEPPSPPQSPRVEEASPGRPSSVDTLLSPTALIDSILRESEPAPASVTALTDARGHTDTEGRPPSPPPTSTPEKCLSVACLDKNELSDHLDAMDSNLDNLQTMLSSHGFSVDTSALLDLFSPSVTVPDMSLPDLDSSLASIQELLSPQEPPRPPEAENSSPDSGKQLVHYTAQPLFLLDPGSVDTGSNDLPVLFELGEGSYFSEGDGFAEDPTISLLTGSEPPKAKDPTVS
# Method in brief: as §1
# [13] = target: T8, SPIC (Homo sapiens, UniProt Q8N5J4 1-248); conditions: protein: recombinant; tags: N-terminal GST; dsDNA, one strand shown
# T8 sequence: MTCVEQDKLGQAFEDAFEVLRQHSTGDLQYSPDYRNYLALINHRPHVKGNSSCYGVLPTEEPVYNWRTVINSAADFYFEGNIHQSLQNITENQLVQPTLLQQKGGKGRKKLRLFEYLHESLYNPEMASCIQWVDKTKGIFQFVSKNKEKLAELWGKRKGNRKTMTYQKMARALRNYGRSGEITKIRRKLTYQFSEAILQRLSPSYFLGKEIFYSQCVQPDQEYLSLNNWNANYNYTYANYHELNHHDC
# Method in brief: as §1
# [14] = target: ELF4 (Homo sapiens, UniProt Q99607 1-663); conditions: protein: recombinant; tags: N-terminal GST; dsDNA, one strand shown
# Sequence of ELF4 (Q99607 whole entry): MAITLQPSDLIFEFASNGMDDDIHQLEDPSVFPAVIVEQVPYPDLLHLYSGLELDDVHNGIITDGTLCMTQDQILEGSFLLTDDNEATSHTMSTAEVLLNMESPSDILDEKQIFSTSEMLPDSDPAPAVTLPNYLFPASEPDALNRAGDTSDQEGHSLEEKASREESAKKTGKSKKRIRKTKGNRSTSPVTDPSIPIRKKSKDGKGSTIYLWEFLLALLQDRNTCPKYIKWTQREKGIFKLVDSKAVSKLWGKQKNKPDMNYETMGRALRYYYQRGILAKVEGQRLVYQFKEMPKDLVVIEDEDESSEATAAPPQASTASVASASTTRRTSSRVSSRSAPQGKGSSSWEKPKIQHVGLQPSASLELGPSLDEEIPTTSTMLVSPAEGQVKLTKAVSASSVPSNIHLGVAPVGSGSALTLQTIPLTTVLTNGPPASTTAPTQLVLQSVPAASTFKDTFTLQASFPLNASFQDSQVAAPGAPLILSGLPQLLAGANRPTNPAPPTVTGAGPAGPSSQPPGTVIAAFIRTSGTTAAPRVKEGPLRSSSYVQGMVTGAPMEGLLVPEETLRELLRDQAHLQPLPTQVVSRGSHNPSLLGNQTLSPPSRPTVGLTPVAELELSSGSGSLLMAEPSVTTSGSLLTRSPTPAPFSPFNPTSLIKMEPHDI
# Method in brief: as §1
# [15] = target: T9, ELK4 (Homo sapiens, UniProt P28324-2 1-405); conditions: protein: recombinant; tags: N-terminal GST; dsDNA, one strand shown
# T9 sequence: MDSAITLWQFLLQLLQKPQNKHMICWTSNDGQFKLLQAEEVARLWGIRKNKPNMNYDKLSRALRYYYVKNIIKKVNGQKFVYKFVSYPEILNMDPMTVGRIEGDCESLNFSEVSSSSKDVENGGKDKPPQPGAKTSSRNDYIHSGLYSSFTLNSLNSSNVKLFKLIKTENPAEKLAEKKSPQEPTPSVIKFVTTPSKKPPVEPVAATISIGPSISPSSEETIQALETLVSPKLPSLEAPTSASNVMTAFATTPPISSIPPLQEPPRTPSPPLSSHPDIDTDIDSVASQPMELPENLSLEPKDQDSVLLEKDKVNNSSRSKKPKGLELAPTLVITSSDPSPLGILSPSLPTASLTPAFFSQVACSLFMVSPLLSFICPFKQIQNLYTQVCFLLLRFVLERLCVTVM
# Method in brief: as §1
# [16] = target: T10, ETV2 (Homo sapiens, UniProt O00321 1-342); conditions: protein: recombinant; tags: N-terminal GST; dsDNA, one strand shown
# T10 sequence: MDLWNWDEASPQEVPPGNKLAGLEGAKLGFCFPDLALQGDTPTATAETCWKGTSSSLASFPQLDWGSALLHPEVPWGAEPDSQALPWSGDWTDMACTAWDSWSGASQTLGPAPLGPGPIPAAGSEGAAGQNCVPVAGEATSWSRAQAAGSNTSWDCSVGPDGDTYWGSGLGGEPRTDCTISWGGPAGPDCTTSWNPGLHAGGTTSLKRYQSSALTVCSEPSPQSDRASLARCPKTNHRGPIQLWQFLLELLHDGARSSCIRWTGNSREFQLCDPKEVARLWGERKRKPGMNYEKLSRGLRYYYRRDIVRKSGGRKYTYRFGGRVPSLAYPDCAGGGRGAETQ
# Method in brief: as §1
# [17] = target: T11, ELF3 (Homo sapiens, UniProt P78545 1-371); conditions: protein: recombinant; tags: N-terminal GST; dsDNA, one strand shown
# T11 sequence: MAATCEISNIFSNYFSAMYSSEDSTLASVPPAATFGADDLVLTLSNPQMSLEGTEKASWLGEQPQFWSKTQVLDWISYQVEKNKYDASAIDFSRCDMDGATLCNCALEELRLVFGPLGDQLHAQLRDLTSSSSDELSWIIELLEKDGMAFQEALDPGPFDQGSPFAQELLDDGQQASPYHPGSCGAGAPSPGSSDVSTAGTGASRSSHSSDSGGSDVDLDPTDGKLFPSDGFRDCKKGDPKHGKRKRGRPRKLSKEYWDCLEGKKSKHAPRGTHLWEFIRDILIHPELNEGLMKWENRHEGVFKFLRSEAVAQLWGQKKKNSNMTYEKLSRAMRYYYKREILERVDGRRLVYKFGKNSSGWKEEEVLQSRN
# Method in brief: as §1
# [18] = target: CRX (Homo sapiens, UniProt O43186 1-299); conditions: protein: recombinant; tags: N-terminal GST; dsDNA, one strand shown
# Sequence of CRX (O43186 whole entry): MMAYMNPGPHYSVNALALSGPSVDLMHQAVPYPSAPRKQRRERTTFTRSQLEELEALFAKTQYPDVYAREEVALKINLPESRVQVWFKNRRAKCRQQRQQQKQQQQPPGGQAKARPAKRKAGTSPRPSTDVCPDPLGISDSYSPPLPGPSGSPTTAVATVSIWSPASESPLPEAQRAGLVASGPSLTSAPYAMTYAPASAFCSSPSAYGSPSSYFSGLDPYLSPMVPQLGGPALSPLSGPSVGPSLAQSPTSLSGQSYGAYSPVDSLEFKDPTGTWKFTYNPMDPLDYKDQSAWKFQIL
# Method in brief: as §1
# [19] = target: ETV1 (Homo sapiens, UniProt P50549 1-477); conditions: protein: recombinant; tags: N-terminal GST; dsDNA, one strand shown
# Sequence of ETV1 (P50549 whole entry): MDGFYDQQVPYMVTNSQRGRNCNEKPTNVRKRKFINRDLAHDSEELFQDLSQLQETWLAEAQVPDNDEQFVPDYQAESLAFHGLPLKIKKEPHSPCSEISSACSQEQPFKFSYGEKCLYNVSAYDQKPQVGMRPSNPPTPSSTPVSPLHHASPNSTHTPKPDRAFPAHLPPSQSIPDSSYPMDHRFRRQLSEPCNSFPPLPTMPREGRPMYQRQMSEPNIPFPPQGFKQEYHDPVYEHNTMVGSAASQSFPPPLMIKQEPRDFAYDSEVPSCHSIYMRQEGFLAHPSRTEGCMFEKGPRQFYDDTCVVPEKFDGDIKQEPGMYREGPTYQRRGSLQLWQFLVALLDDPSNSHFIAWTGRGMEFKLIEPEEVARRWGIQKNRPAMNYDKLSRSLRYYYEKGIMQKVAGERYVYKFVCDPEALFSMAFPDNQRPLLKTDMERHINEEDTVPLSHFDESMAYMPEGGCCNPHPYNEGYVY
# Method in brief: as §1
sequence,measurement,setting,value
TTTCTG,binding signal,[1],"1.4 fold enrichment (6-mer frequency, TF over GST control)"
same,binding signal,[2],"1.35 fold enrichment (6-mer frequency, TF over GST control)"
same,binding signal,[3],"1.36 fold enrichment (6-mer frequency, TF over GST control)"
same,binding signal,[4],"1.33 fold enrichment (6-mer frequency, TF over GST control)"
same,binding signal,[5],"1.34 fold enrichment (6-mer frequency, TF over GST control)"
same,binding signal,[6],"1.38 fold enrichment (6-mer frequency, TF over GST control)"
same,binding signal,[7],"1.42 fold enrichment (6-mer frequency, TF over GST control)"
same,binding signal,[8],"1.3 fold enrichment (6-mer frequency, TF over GST control)"
same,binding signal,[9],"1.46 fold enrichment (6-mer frequency, TF over GST control)"
same,binding signal,[10],"1.32 fold enrichment (6-mer frequency, TF over GST control)"
same,binding signal,[11],"1.31 fold enrichment (6-mer frequency, TF over GST control)"
same,binding signal,[12],"2.33 fold enrichment (6-mer frequency, TF over GST control)"
same,binding signal,[13],"1.3 fold enrichment (6-mer frequency, TF over GST control)"
same,binding signal,[14],"1.39 fold enrichment (6-mer frequency, TF over GST control)"
same,binding signal,[15],"1.52 fold enrichment (6-mer frequency, TF over GST control)"
same,binding signal,[16],"1.36 fold enrichment (6-mer frequency, TF over GST control)"
same,binding signal,[17],"1.44 fold enrichment (6-mer frequency, TF over GST control)"
same,binding signal,[18],"1.45 fold enrichment (6-mer frequency, TF over GST control)"
same,binding signal,[19],"1.3 fold enrichment (6-mer frequency, TF over GST control)"
